Growth data for 10 molecules are collected here from PubChem BioAssay (NCI).

Some test systems named below: RPMI-8226 leukemia; OVCAR-8 ovarian; OVCAR-5 ovarian; OVCAR-4 ovarian; SK-OV-3 ovarian; IGROV1 ovarian; OVCAR-3 ovarian; HS 578T breast; NCI/ADR-RES ovarian; T-47D breast; BT-549 breast; MDA-MB-435 melanoma; SW-620 colon; MCF7 breast; HCT-116 colon; HCC-2998 colon; KM12 colon; SR leukemia.
Common to all, as to assay: NCI-60 one-dose screen, 48 h (100 = growth as untreated, 0 = no growth, -100 = all killed)
Common to all, as to conditions: 10 µM unless noted

Several values for one entry are separate records, joined by “and”; a condition that tells them apart may be missing. Equal entries are not always repeated. Compounds without any hit were thinned out: in the full panel of roughly 83,000, 20% have a hit.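 Activity criterion: percent growth below 10, measured after cells in 96-well plates were exposed to a single compound concentration for 48 hours.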 Values without a mark were called inactive. Activity calls are given as the source filed them.

For the molecule `C[C@]12CC[C@@H](OC(=O)N(CCCl)N=O)C[C@@H]1CC[C@@H]1[C@@H]2CC[C@]2(C)C(=O)CC[C@@H]12`, the growth is 21.7% in the test with RPMI-8226 leukemia; 58.1% in the test on OVCAR-8 ovarian; 114% in the test on OVCAR-5 ovarian; 73% in the test on OVCAR-4 ovarian; 21.2% with SK-OV-3 ovarian; -13.9% (active) with IGROV1 ovarian. The growth with OVCAR-3 ovarian was 64.1%; with HS 578T breast, 81.6%; in the test with NCI/ADR-RES ovarian, 42.9%; in the test on T-47D breast, 33.8%; with BT-549 breast, 76.8%; with MDA-MB-435 melanoma, 64.5%. Besides, the growth with SW-620 colon was 52.9%; in the test on MCF7 breast it was 29.9%; with HCT-116 colon, 47.5%; in the test on HCC-2998 colon it was 53.6%; in the test with KM12 colon it was 24.5%.
Consider `CCOC(=O)c1ccccc1C(=O)OCC`, for which the growth in the test on SR leukemia was 128%; in the test with RPMI-8226 leukemia, 88.1%; with OVCAR-8 ovarian it was 84%; in the test on OVCAR-5 ovarian, 99.9%; in the test on OVCAR-4 ovarian it was 96.4%; in the test on SK-OV-3 ovarian it was 113%. For the same molecule, the growth was 64.7% in the test with IGROV1 ovarian; 95.5% in the test with HS 578T breast; 102% with NCI/ADR-RES ovarian; 100% in the test on T-47D breast; 91.5% in the test on MDA-MB-435 melanoma; 102% with SW-620 colon. The growth with MCF7 breast is 97.8%; in the test on HCT-116 colon, 100%; with HCC-2998 colon, 110%; in the test on KM12 colon it was 104%.
For `CC1(C)S[C@H]2CC[C@H]3OC(=O)[C@@H]1N23`, the growth with SR leukemia is 92.6%; in the test on RPMI-8226 leukemia, 79.5%; in the test on OVCAR-8 ovarian, 102%; with OVCAR-5 ovarian it was 91.1%; in the test on OVCAR-4 ovarian, 97.2%; in the test on SK-OV-3 ovarian, 111%. Also, the growth is 39.4% in the test with IGROV1 ovarian; 132% in the test with OVCAR-3 ovarian; 112% in the test with HS 578T breast; 104% with T-47D breast; 85.3% in the test on BT-549 breast; 93.3% in the test with MDA-MB-435 melanoma. Also, the growth was 113% in the test with SW-620 colon; 103% in the test on MCF7 breast; 103% with HCT-116 colon; 97.7% in the test on HCC-2998 colon; 111% in the test with KM12 colon.
On to `CCCC[C@@H]1CCN2C[C@@H](O)[C@@H](O)[C@@H]2[C@H]1O`, for which the growth with MCF7 breast is 111% [100 µM] and 89.6% [100 µM].
For the molecule `COc1ccc(CN)cc1OC`, the growth with SR leukemia is 104%; in the test on RPMI-8226 leukemia, 112% and 105%; in the test on OVCAR-8 ovarian, 109% and 102%; in the test with OVCAR-5 ovarian it was 110% and 94.9%; in the test with OVCAR-4 ovarian, 125% and 104%; in the test on SK-OV-3 ovarian, 113% and 105%. Also, the growth is 110% and 101% in the test on IGROV1 ovarian; 110% and 101% in the test on HS 578T breast; 106% and 103% in the test on NCI/ADR-RES ovarian; 113% and 97.4% in the test on T-47D breast; 113% and 102% in the test on BT-549 breast; 109% with MDA-MB-435 melanoma. The growth in the test on SW-620 colon was 111% and 99.5%; with MCF7 breast, 103% and 95.5%; with HCT-116 colon it was 97.8% and 102%; in the test on HCC-2998 colon, 91% and 106%; with KM12 colon, 120% and 106%.
As to `OCCNC1CCCCC1`, the growth in the test with SR leukemia was 94.2%; in the test with RPMI-8226 leukemia, 108%; in the test with OVCAR-8 ovarian, 112%; in the test with OVCAR-5 ovarian, 98%; with OVCAR-4 ovarian, 111%; with SK-OV-3 ovarian, 105%. Also, the growth in the test with IGROV1 ovarian was 111%; in the test on OVCAR-3 ovarian, 112%; in the test with NCI/ADR-RES ovarian, 115%; in the test with T-47D breast, 98.4%; in the test on BT-549 breast, 113%; in the test on MDA-MB-435 melanoma it was 106%. The growth was 101% in the test with MCF7 breast, 94.3% in the test with HCT-116 colon and 107% in the test on KM12 colon.
Regarding `CC1(C)N(Nc2ccccc2)C(=O)C2CCCN21` (stereo unspecified), the growth was 14.2% in the test with SR leukemia; 13.7% with RPMI-8226 leukemia; 87% with OVCAR-8 ovarian; 75.1% with OVCAR-5 ovarian; 85.1% in the test on SK-OV-3 ovarian; 72.7% with IGROV1 ovarian. Besides, the growth was 85.9% in the test on HS 578T breast; 85.9% in the test on NCI/ADR-RES ovarian; 56.8% with T-47D breast; 13.6% with BT-549 breast; 12.5% in the test on MDA-MB-435 melanoma; 62.5% in the test on SW-620 colon. The growth was 80.1% in the test on MCF7 breast, 12.1% with HCT-116 colon, 88.1% in the test with HCC-2998 colon and 15.7% in the test with KM12 colon.
For `CN(C)C(=S)SSC(=S)N(C)C`, the growth in the test with RPMI-8226 leukemia is 85.6% and 70%; with OVCAR-8 ovarian, 95.4% and 104%; with OVCAR-5 ovarian it was 97.4% and 110%; in the test on OVCAR-4 ovarian, 107% and 106%; with SK-OV-3 ovarian it was 122% and 113%; in the test on IGROV1 ovarian, 99.1%. Moreover, the growth in the test with HS 578T breast is 101% and 112%; in the test with T-47D breast it was 85.8% and 95.4%; with BT-549 breast, 101% and 111%; in the test on MDA-MB-435 melanoma it was 97.3%; in the test with SW-620 colon, 69.2% and 98%; with MCF7 breast, 70.9%. Also, the growth in the test on HCT-116 colon was 99%; in the test with HCC-2998 colon it was 109%; in the test with KM12 colon, 81.8% and 95.8%.
For the molecule `COC12CC3C4=CCOC5CC(=O)N6c7ccccc7C1(CCN2C4)C6C53` (stereo unspecified), the growth is 104% with RPMI-8226 leukemia; 91.8% in the test on OVCAR-8 ovarian; 121% in the test on OVCAR-5 ovarian; 97.5% with OVCAR-4 ovarian; 107% in the test with SK-OV-3 ovarian; 108% in the test with IGROV1 ovarian. The growth was 117% with OVCAR-3 ovarian; 117% in the test on HS 578T breast; 111% in the test on NCI/ADR-RES ovarian; 103% with T-47D breast; 96.3% in the test with BT-549 breast; 114% in the test with MDA-MB-435 melanoma. Moreover, the growth in the test on MCF7 breast was 95.2%; in the test with HCT-116 colon, 108%; with HCC-2998 colon, 96%; in the test with KM12 colon, 105%.
Turning to `C=C1C(=O)OC2/C=C(\C)CC/C=C(/C)CC(OC(=O)/C(=C/CO)CO)C12` (stereo unspecified), the growth with MCF7 breast is -85% [100 µM] (active) and -68.3% [100 µM] (active).
